Among the data in PubChem BioAssay AID1276 (Columbia University Molecular Screening Center, 2008) are activation values, retold here.

Screen size: about 190,000 compounds; about 2,000 (1.1%) were called active. Only a selection was taken, and actives are over-represented in it overall. Values without a mark were called inactive.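 How the source made its calls: active means activation above a set limit, based on mean plus 3 SD of controls (cut at about 140% in these data); inconclusive means one replicate above the limit, the other below; inactive means the rest.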

The test in a line: activators of APP 5'UTR luciferase reporter, primary screen, SH-SY5Y cells (AID 1276). The following applies: SH-SY5Y APP 5'UTR luciferase reporter, luminescence; at 2 µM; hits give high values; zero percent = DMSO vehicle wells.
Consider `CCc1cccc(CC)c1NC(=O)COc1ccccc1C(=O)c1cc(C#N)c(=O)n(C2CCCCC2)c1`, for which the activation was 12.3%.
For `COc1ccc(C(=O)Nc2ccc3c(c2)OCO3)cc1OC` the value was 35.6%.
As to `COc1ccc2oc(-c3cccc(NC(=O)CSc4ccc(Cl)cc4)c3)nc2c1`, the activation is 48.5%.
For `C=CCSc1nc2ccccc2[nH]1` the value was 15.8%.
As for `CCOc1nc(-c2ccc(OC)cc2)ccc1-c1noc(-c2cc(OC)c(OC)c(OC)c2)n1`, the activation is -12.3%.
With `CC(=O)NCCc1nc2cc(NC(=O)c3ccccc3)ccc2n1C` the figure was 55.4%; with `O=C(/C=C/c1ccccc1)c1ccoc1`, 0.93%; with `CC1=NNC(=O)C1CCC(=O)N/N=C\c1cccc(Cl)c1` (configuration not stated), 0.72%.
For `COc1ccccc1OCc1nc2ccccc2s1` the value was 142% (active); for `O=C(NNC(=S)NCc1ccco1)C(c1ccccc1)c1ccccc1`, 19.5%; for `Cc1cc(C)nc(N2CCC(C(=O)Nc3ccc4c(c3)OCCO4)CC2)n1`, 2.98%.
For the compound `CCN(CC)CCNC(=O)c1ccc(NS(=O)(=O)c2ccc3c(c2)OCCO3)cc1`, the activation was 12.6%.
As for `O=C(CSC(=S)N1CCOCC1)c1ccccc1`, the activation is 139% (active).
`COc1ccc(C2=NOC(COC(=O)c3ccc4ccccc4n3)C2)cc1` (configuration not stated): the activation was 16.6%.
For `Fc1ccc2nc(Nc3nc4c(s3)CCCC4)sc2c1` the value was 143% (active); for `CCOC(=O)CN/C=C(\C#N)c1ccc(F)cc1`, 29.2%; for `CC(=O)c1ccc(S(=O)(=O)Nc2ccc(C(=O)NCC(c3ccccc3)N(C)C)cc2)cc1` (configuration not stated), -1.54%.
In the case of `COc1ccc(CN(C)C(C)C(=O)NC2CCCc3ccccc32)cc1` (configuration not stated), the activation was 9.96%.
With `Cc1ccc(NC(=O)CSc2nc(CSc3ccc(C)cc3)cc(=O)[nH]2)cc1` the figure was 7.62%; with `CCc1nnc(NC(=O)CCC(=O)O)s1`, 11.8%; with `COc1ccc(-c2csc(Cc3nc(O)cs3)n2)cc1`, 157% (active).
Regarding `NC(=O)C1CCN(Cc2nc3c(Br)cc(Br)cc3c(=O)[nH]2)CC1`, the activation is 4.38%.
With `CCOC(=O)CSC1=N/C(=C/c2ccc(-n3cncn3)cc2)C(=O)N1C(C)=O` the figure was -12%; with `CSCC[C@H](NC(=O)NC1CCCC1)C(=O)O`, -20.9%; with `CC(C)(C)NS(=O)(=O)c1ccc(NC(=O)NC2CCCCC2)cc1`, -13.3%.
Consider `Cc1cccc(-n2c(C)cc(/C=N/NC(N)=S)c2C)c1`, for which the activation is -0.81%.
For `COc1ccc(-c2csc(Nc3ccccn3)n2)cc1` the value was 205% (active).
For `O=c1cc(CSc2ccc(Cl)cc2)nc(N2CCOCC2)[nH]1`, the activation was 6.36%.
With `O=C(c1cccc(C(=O)N2CCc3ccccc32)n1)N1CCc2ccccc21` the figure was -32.2%; with `Cc1ccc(-c2csc(NNC(=O)c3ccccc3)n2)cc1`, 3.5%.
With `Cc1ccc(NC(=O)c2cc(-c3ccc(C)o3)nc3ccccc23)nc1` the figure was -0.92%; with `CC1CCCC(C)N1/N=C/c1ccccc1OC(F)F` (configuration not stated), 5.03%.
With `O=C(Nc1ccc2oc(-c3ccccc3F)nc2c1)c1ccco1` the figure was 146% (active); with `CC(=O)NC(CC(=O)O)c1ccc(F)cc1` (configuration not stated), 5.81%.
Consider `CCOc1ccccc1N1CCN(C(=S)Nc2ccc(S(N)(=O)=O)cc2)CC1`, for which the activation is 11.8%.
With `Nc1nc(NCCCN2CCOCC2)nc(Nc2ccccc2)c1[N+](=O)[O-]` the figure was -12.2%.
For the compound `NC(=O)Cc1ccc2sc(-c3ccccc3)nc2c1`, the activation is 140% (active).
For `CC(NC(=O)Nc1ccc2c(c1)OCO2)c1ccncc1` (configuration not stated) the value was 12.1%; for `Cc1cccc(NC(=O)/C=C/c2ccc3c(c2)OCO3)n1`, 118%; for `CC(C)(C)NC(=O)CN(C(=O)c1ccc(Cl)nc1)c1cccc2ccccc12`, -19.3%.
With `COc1ccc(-c2cn3cccnc3n2)cc1` the figure was 35.2%; with `O=C(OCc1ccc([N+](=O)[O-])cc1)c1ccccn1`, -1.07%; with `COc1cc(SC)ccc1C(=O)NCCOc1ccccc1Cl`, 143% (active).
Consider `COc1ccc(Sc2nc(-c3ccccc3)ncc2OC)cc1`, for which the activation was -14%.
For `NNC(=O)c1cnn(-c2ccccc2)c1C(F)(F)F`, the activation was 15.9%.
Turning to `Cc1cc(C)nc(Nc2cc([N+](=O)[O-])ccc2C)n1`, the activation was -6.89%.
With `COc1ccccc1Oc1ccc(N/C=C2/CCCC2=O)cc1` the figure was 17.2%; with `O=C(N/N=C/c1cc2c(cc1Br)OCO2)C1COc2ccccc2O1` (configuration not stated), -5.77%; with `Cc1cccc(C)c1OCC(=O)NC(Cc1c[nH]c2ccccc12)C(=O)O` (configuration not stated), 10.3%.
For `O=C(CN1CCN(c2ccc(O)cc2)CC1)Nc1cc(S(=O)(=O)N2CCOCC2)ccc1Cl` the value was 2.42%; for `CCc1ccc2oc(-c3ccc(N)cc3)nc2c1`, 141% (active); for `N#Cc1c(-c2ccc(Cl)cc2)c2c([nH]c1=S)CCCC2`, 15.9%.
Consider `CCOc1ccc2nc(Nc3nc4ccc(NC(C)=O)cc4s3)sc2c1`, for which the activation is -5.77%.
With `O=C(NCCC1=CCCCC1)c1ccc(Cl)c([N+](=O)[O-])c1` the figure was 8.77%.
As to `O=c1[nH]c2ccccc2s1`, the activation was -19.6%.
With `COc1cccc(/C=C/C(=O)Nc2ccc3c(c2)OCCO3)c1` the figure was 168% (active).
Regarding `CN1CCN(c2ccc(NC(=O)c3ccc4c(c3)OCCO4)cc2Cl)CC1`, the activation is 144% (active).
For the compound `CNC(=S)N1N=C(c2ccccc2)CC1c1ccc(Br)cc1` (configuration not stated), the activation is 16.3%.
Regarding `CCCC1(C(=O)OC)NC(c2ccco2)C2C(=O)N(C)C(=O)C21` (configuration not stated), the activation is 9.69%.
For the compound `COc1cc(C(=O)Nc2cc(C(F)(F)F)ccc2-n2cncn2)cc(OC)c1OC`, the activation is 0.9%.
With `N/C(=N\OC(=O)Cc1ccc([N+](=O)[O-])cc1)c1ccccn1` the figure was 60.6%.
For `NC(=NC(=O)c1ccccc1)N1CCOCC1` the value was 9.73%.
